The results in this text go back to PubChem BioAssay.

In experiment [1] the test system is Hepatitis C virus NS3 helicase. The experiment in a line: HCV NS3 helicase inhibitors, primary screen, biochemical, fluorescence polarization, LOPAC1280 library (AID 687035; in the data active = inhibition above about 37%). To be noted: Purified HCV NS3 helicase, Cy5-dT15 ssDNA binding fluorescence polarization; stronger effect = higher value; concentration not given here. On the technique in general: Fluorescence polarisation rises when a labelled molecule tumbles more slowly, as on binding a larger partner.

Experiment [2] can be described thus: Cy5 fluorescence quenching or enhancement artefacts, artefact control for HCV NS3 helicase inhibitor project, biochemical, LOPAC1280 (AID 687037). To be noted: Cy5-DNA-NS3h complex fluorescence interference counterscreen. (The purpose of a counterscreen is to sort out artefacts and off-target activity.)
Experiment [3] in a line: stimulators of nuclear beta-catenin in C2C12, primary screen, imaging, WNT3A-conditioned medium, mouse C2C12, NPC library (AID 1117326; in the data active = nuclear beta-catenin stimulation mostly above about 4.2%, no sharp cut-off; inactive = mostly below about 10%). The conditions noted are these: stronger effect = higher value.
Experiment [4] can be described thus: kinase inhibitors against Plasmodium liver-stage infection, cell-based, known kinase inhibitor set, luminescence, hepatoma host viability (AID 624392).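 Note: infected cells incubated roughly two days before readout.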 To be noted: Plasmodium liver stage in hepatoma cells, luciferase luminescence, concentration not given here; liver cell % of control: measured here: host liver cell viability; parasite % of control: stronger effect = lower value.

Values joined by “and” are separate entries in the source; they are usually repeats but may differ in a detail not shown here. Equal entries are not always repeated. Active and inactive are the calls of the source. Unless noted, the rule behind the calls is not given here.

As for `CN1CCN(CC(=O)N2c3ccccc3C(=O)Nc3cccnc32)CC1`, the inhibition in experiment [1] was -1% (inactive). The fluorescence ratio (interference) in experiment [2] is 1 (inactive). Moreover, the nuclear beta-catenin stimulation in experiment [3] (at 10 µM) was 1.7% (inactive); in experiment [3] (stimulation, at 2 µM), -0.5%.
For `N[C@@H](Cc1ccc(O)c(O)c1)C(=O)O`, in that order: 1% (inactive), 1 (inactive), 1% (inactive) and -0.9%.
As to `CCCCCCCC/C=C\CCCCCCCC(=O)NCc1ccc(O)c(OC)c1`, the inhibition in experiment [1] was -4% (inactive). In addition, in experiment [2], the fluorescence ratio (interference) is 1 (inactive). For the same compound, the nuclear beta-catenin stimulation in experiment [3] (at 10 µM) is 0% (inactive); in experiment [3] (stimulation, at 2 µM), -1.2%.
`NC(Cc1ccc(Cl)cc1)C(=O)O` (stereo not drawn): the inhibition in experiment [1] was -3% (inactive). Further, the fluorescence ratio (interference) in experiment [2] is 1 (inactive). Moreover, the nuclear beta-catenin stimulation in experiment [3] (at 10 µM) is 1.4% (inactive); in experiment [3] (stimulation, at 2 µM) it was 2.1%.
In the same order, the values of `O=C(O)c1cccnc1Nc1cccc(C(F)(F)F)c1` are -1% (inactive), 0.9 (inactive), 1.4% (inactive) and 0.9%.
Turning to `CCC1(C)CC(=O)NC1=O` (stereo not drawn), the inhibition in experiment [1] was 0% (inactive). The fluorescence ratio (interference) in experiment [2] was 1 (inactive). Further, the nuclear beta-catenin stimulation in experiment [3] (at 10 µM) is 0.2% (inactive); in experiment [3] (stimulation, at 2 µM), -0.3%.
As for `CN(C)CCC(c1ccccc1)c1ccccn1` (stereo not drawn), in experiment [1], the inhibition was -1% (inactive). Moreover, the fluorescence ratio (interference) in experiment [2] is 0.9 (inactive). The nuclear beta-catenin stimulation was 0.4% (inactive) in experiment [3] (at 10 µM) and 1.1% in experiment [3] (stimulation, at 2 µM).
For the compound `CN(C)C(=O)Oc1cccc([N+](C)(C)C)c1`, the inhibition in experiment [1] is -5% (inactive). For the same compound, the fluorescence ratio (interference) in experiment [2] is 1 (inactive). For the same compound, the nuclear beta-catenin stimulation in experiment [3] (at 10 µM) was 1% (inactive); in experiment [3] (stimulation, at 2 µM), 5.2%.
`NC[C@H](O)c1ccc(O)c(O)c1`: the inhibition in experiment [1] is -4% (inactive). In experiment [2], the fluorescence ratio (interference) is 0.9 (inactive). Also, the nuclear beta-catenin stimulation in experiment [3] (at 10 µM) was -1.8% (inactive); in experiment [3] (stimulation, at 2 µM) it was -1.5%.
Regarding `NC(=O)c1ncn([C@@H]2O[C@H](CO)[C@@H](O)[C@H]2O)c1O`, in experiment [1], the inhibition was -3% (inactive). Further, the fluorescence ratio (interference) in experiment [2] was 1 (inactive). Also, the nuclear beta-catenin stimulation in experiment [3] (at 10 µM) was 3% (inactive); in experiment [3] (stimulation, at 2 µM), 2.4%.
In the same order, the values of `CCOC(=O)C1=C(C)NC(C)=C(C(=O)OC)C1c1cccc(Cl)c1Cl` (stereo not drawn) are -1% (inactive), 1 (inactive), 35.8% (inactive) and 7.4%.
On to `O=C1NCC2(CCN(CCc3ccccc3)CC2)O1`, for which the inhibition in experiment [1] is -3% (inactive). In addition, the fluorescence ratio (interference) in experiment [2] was 1 (inactive). Further, the nuclear beta-catenin stimulation in experiment [3] (at 10 µM) is 0.4% (inactive); in experiment [3] (stimulation, at 2 µM) it was 1.5%.
For `CCN(CC)CCNC(=O)c1cc(S(C)(=O)=O)ccc1OC`, the inhibition in experiment [1] was -3% (inactive). The fluorescence ratio (interference) in experiment [2] was 0.9 (inactive). Besides, the nuclear beta-catenin stimulation in experiment [3] (at 10 µM) was 1.9% (inactive); in experiment [3] (stimulation, at 2 µM), 0.2%.
In the same order, the values of `COC(=O)Nc1nc2ccc(C(=O)c3cccs3)cc2[nH]1` are -5% (inactive), 0.9 (inactive), 80.4% (active) and 81.3%.
With `COc1ccc2[nH]cc(CCNC(C)=O)c2c1`, the inhibition in experiment [1] is -3% (inactive). The fluorescence ratio (interference) in experiment [2] is 1 (inactive). The nuclear beta-catenin stimulation in experiment [3] (at 10 µM) is 0.2% (inactive); in experiment [3] (stimulation, at 2 µM) it was -0.2%.
For `Cc1cc(C(C)(C)C)c(O)c(C)c1CC1=NCCN1`, in that order: -6% (inactive), 0.9 (inactive), 1.6% (inactive) and 2.7%.
Take `COc1cc2c(Nc3ccc(Br)cc3F)ncnc2cc1OCC1CCN(C)CC1`: the liver cell % of control in experiment [4] was 42.4% and 45.4% and 52%. For the same compound, the parasite % of control in experiment [4] was 0.285% (inactive) and 8.38% (inactive) and 117% (inactive). Besides, the nuclear beta-catenin stimulation in experiment [3] (at 10 µM) was -0.3% (inactive); in experiment [3] (stimulation, at 2 µM) it was -0.9%.
In the case of `CC(C)NNC(=O)c1ccncc1`, the inhibition in experiment [1] is -3% (inactive). Besides, the fluorescence ratio (interference) in experiment [2] was 0.9 (inactive). The nuclear beta-catenin stimulation in experiment [3] (at 10 µM) was 2.3% (inactive); in experiment [3] (stimulation, at 2 µM), -0.3%.
In the same order, the values of `CN(C)CCC=C1c2ccccc2C=Cc2ccccc21` are -2% (inactive), 1 (inactive), -1.8% (inactive) and -0.8%.
Regarding `CCN(CC)CCOCCOC(=O)C1(c2ccccc2)CCCC1`, the inhibition in experiment [1] was 0% (inactive). Further, the fluorescence ratio (interference) in experiment [2] was 1 (inactive). Besides, the nuclear beta-catenin stimulation is -0.6% (inactive) in experiment [3] (at 10 µM) and -0.4% in experiment [3] (stimulation, at 2 µM).
Consider `C[C@](N)(Cc1ccc(O)cc1)C(=O)O`, for which the inhibition in experiment [1] was -1% (inactive). Further, in experiment [2], the fluorescence ratio (interference) was 0.9 (inactive). The nuclear beta-catenin stimulation in experiment [3] (at 10 µM) was -0.2% (inactive); in experiment [3] (stimulation, at 2 µM), 4.5%.
Consider `Cc1ccccc1N1C(=O)c2cc(S(N)(=O)=O)c(Cl)cc2NC1C` (stereo not drawn), for which the inhibition in experiment [1] is 1% (inactive). Moreover, the fluorescence ratio (interference) in experiment [2] was 1 (inactive). For the same compound, the nuclear beta-catenin stimulation in experiment [3] (at 10 µM) was -0.4% (inactive); in experiment [3] (stimulation, at 2 µM), 1.1%.
Turning to `CCn1cc(C(=O)O)c(=O)c2cc3c(cc21)OCO3`, in experiment [1], the inhibition was -1% (inactive). Also, in experiment [2], the fluorescence ratio (interference) is 1 (inactive). For the same compound, the nuclear beta-catenin stimulation in experiment [3] (at 10 µM) is 0.2% (inactive); in experiment [3] (stimulation, at 2 µM), 0.8%.
Take `NC/C=C/C(=O)O`: the inhibition in experiment [1] is -5% (inactive). The fluorescence ratio (interference) in experiment [2] is 1 (inactive). Moreover, the nuclear beta-catenin stimulation is 0.3% (inactive) in experiment [3] (at 10 µM) and 1.6% in experiment [3] (stimulation, at 2 µM).
For `Cc1cc(C(C)(C)C)cc(C)c1CC1=NCCN1`, in experiment [1], the inhibition is 1% (inactive). Also, in experiment [2], the fluorescence ratio (interference) was 1 (inactive). The nuclear beta-catenin stimulation is 0.1% (inactive) in experiment [3] (at 10 µM) and 1% in experiment [3] (stimulation, at 2 µM).
As to `CN(C)CCCN1c2ccccc2Sc2ccc(C(F)(F)F)cc21`, in experiment [1], the inhibition is -5% (inactive). For the same compound, the fluorescence ratio (interference) in experiment [2] was 1 (inactive). Moreover, the nuclear beta-catenin stimulation in experiment [3] (at 10 µM) was 41.9% (active); in experiment [3] (stimulation, at 2 µM), 3.5%.
Turning to `COc1ccc(CCN(C)CCCC(C#N)(c2ccc(OC)c(OC)c2)C(C)C)cc1OC` (stereo not drawn), the inhibition in experiment [1] was -3% (inactive). Further, in experiment [2], the fluorescence ratio (interference) was 1 (inactive). The nuclear beta-catenin stimulation in experiment [3] (at 10 µM) was 0.2% (inactive); in experiment [3] (stimulation, at 2 µM), 0.5%.
For `O=c1c(-c2ccc(O)cc2)coc2cc(O)cc(O)c12`, in that order: -1% (inactive), 1 (inactive), 8.6% (inactive) and -1.1%.
Regarding `C[N+](C)(C)CCOC(N)=O`, the inhibition in experiment [1] was -1% (inactive). Further, the fluorescence ratio (interference) in experiment [2] is 0.9 (inactive). For the same compound, the nuclear beta-catenin stimulation in experiment [3] (at 10 µM) is -0.5% (inactive); in experiment [3] (stimulation, at 2 µM), 2.3%.
For `CCCOc1ccccc1-c1nc2n[nH]nc2c(=O)[nH]1`, in that order: -1% (inactive), 1 (inactive), -0.2% (inactive) and 0.5%.
With `NC(CO)C(=O)NNCc1ccc(O)c(O)c1O` (stereo not drawn), the inhibition in experiment [1] is 1% (inactive). In addition, the fluorescence ratio (interference) in experiment [2] is 1 (inactive). In addition, the nuclear beta-catenin stimulation in experiment [3] (at 10 µM) is 13.1% (inactive); in experiment [3] (stimulation, at 2 µM), 3.8%.
Regarding `CCOC(=O)C1=C[C@]2(CC)CCCN3CCc4c(n1c1ccccc41)[C@@H]32`, the inhibition in experiment [1] was -2% (inactive). Besides, the fluorescence ratio (interference) in experiment [2] was 1 (inactive). The nuclear beta-catenin stimulation in experiment [3] (at 10 µM) is 0.9% (inactive); in experiment [3] (stimulation, at 2 µM) it was -0.3%.

As usually defined, the inhibition is the change of the read-out against control, counted positive when it falls.
